Measured values published in the supplement of paper PMC10338343.
± gives the standard deviation.

Each sequence was assayed on MILI (PIWIL2) piRISC loaded with piRNA #1 (26 nt) (assay: pre-steady-state target cleavage rate (min^-1); guide: piRNA #1 5'p-UGAGGUAGUAGGUUGUAUAGUAUCCA; MIWI and MILI are mouse PIWI proteins and EfPiwi is from a freshwater sponge; tags in brackets are library labels; higher = faster piRNA-guided slicing of the target). Settings: auxiliary factor: 500 nM mouse GTSF1.
Summary of the method: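 In this Cleave-'n-Seq assay, uncleaved targets were sequenced and normalised to depth and to weakly complementary targets. They came from a transcribed, DNA-blocked target RNA library […] mixed with 1 nM active affinity-purified piRISC carrying one synthetic guide, with or without 500 nM GTSF1 partner protein, in HEPES–potassium acetate buffer at 33 °C for 0–8 or 0–960 min. After three trials were pooled and k3 was capped at 0.0001 min^-1, the pre-steady-state cleavage rate was obtained from a burst-and-steady-state fit.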
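Further: 1 nM active piRISC with 0.1 nM target library at 33 °C single turnover.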

Sequence | pre-steady-state target cleavage rate
GGAGUGGAGACUAUACAACCUACUACCUCA | 0.212 ± 0.029
GGAGUGCAUACUAUACAACCUUCUACCUCA | 0.00996 ± 0.002
GGAGAGGAUACUAUACAUGCUACUACCUCA | 0.0905 ± 0.01
GGAGACCUUACUAUACAACCUACUAUCUCA | 0.0879 ± 0.0097
GGAGACCAUACUAAACAACCUACUACCUCA | 0.153 ± 0.016
GGAGACCAUACUAUACACCCUACUACCUCA | 0.0841 ± 0.016
GGAGAGGAUACUAGACAACCUACUACCUCA | 0.118 ± 0.01
GGAGACCUAUCUAUACAAGCUACUACGUCA | 0.112 ± 0.012
GGAGAGGAUAACUAUACAACCUACUACCUCA | 0.0525 ± 0.0054
GGAGUGGAUACUAAACAUCCUACUACCUCA | 0.242 ± 0.013
GGAGACCUAUGUAGUACAACCUACUACCUCA | 0.00758 ± 0.0032
GGAGUGGAUACUAUACAACCUACUACCGUCA | 0.0282 ± 0.006
GGAGACCAUACUAUACAACCUAACUACCUCA | 0.0248 ± 0.0049
GGAGACGAUACUAUACAAGCUUCUACCUCA | 0.0442 ± 0.0052
GGAGACCAUACUAUACAACGUACUACCUGA | 0.011 ± 0.0036
GGAGACCAUUCUAUACAACCUACAACCUCA | 0.13 ± 0.013
GGAGAGGAUACAAUACAACCUACAACCUCA | 0.115 ± 0.015
GGAGUGGAUAGUAUACAUCCUACUACCUCA | 0.189 ± 0.017
GGAGACGAUACUAUCAACCUACUACCUCA | 0.14 ± 0.012
GGAGACGAUACUAUACAACCAUCUACCUCA | 0.00466 ± 0.003

Sequence | pre-steady-state target cleavage rate
GGAGUGGAUACUAUAUAACCUACUACCUCA | 0.191 ± 0.0088
GGAGACCAUACUAUUCAACCUACUACCUCA | 0.189 ± 0.016
GGAGUGGAUACUAUACUAGCUACUACCUCA | 0.158 ± 0.011
GGAGACCAUACUAAUACAACCUACUACCUCA | 0.124 ± 0.014
GGAGAGCUAACUAUACAACCUACUACCUCA | 0.137 ± 0.018
GGAGAGCAUACUAUUCAACCUACUACCUCA | 0.217 ± 0.017
GGAGACCACACUAUACAACCUACUACCUCA | 0.221 ± 0.042
GGAGUGGUAUCUAUACAACCUACUACCUCA | 0.136 ± 0.0091
GGAGAGGAUACUAUCCAACCUACUACCUCA | 0.232 ± 0.015
GGAGACCUAUCUCUACAACCUACUACCUCA | 0.0688 ± 0.0068
GGAGUCGAUACUAUACAACCUAGUACCUCA | 0.0166 ± 0.0031
GGAGUGGAUACAAUACAACCUUCUACCUCA | 0.0111 ± 0.0024
GGAGAGGAUACUAUACAACCUUCUACCUCA | 0.0114 ± 0.0024
GGAGACCAUUCUAUACAACCUACUUCCUCA | 0.0522 ± 0.0086
GGAGAGGAUACUUAUCAACCUACUACCUCA | 0.135 ± 0.0097
GGAGAGGAUACUAAACAACCUACUACCACA | 0.108 ± 0.011
GGAGACGAUACUAAACAACCUACUUCCUCA | 0.0843 ± 0.021
GGAGAGGUAUACUAUACAACCUACUACCUCA | 0.111 ± 0.0086
GGAGACGAUACUAUAGAACCUACUACCUGA | 0.0908 ± 0.021
GGAGUGGUUACUAUACAACCUAGUACCUCA | 0.0547 ± 0.01
